Each structure is given as a SMILES string. About 83,000 compounds went through this panel and 20% of them were active in at least one assay; those are over-represented in the sample as a whole.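 48-hour exposure, single concentration, 96-well plates; percent growth endpoint where 0 means no net growth. Active: below 10.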 Values without a mark were called inactive. The source made the active and inactive calls.

Some test systems named below: HCT-15 colon; HT29 colon; SNB-75 CNS; SNB-19 CNS; U251 CNS; PC-3 prostate; SK-MEL-5 melanoma; UACC-62 melanoma; LOX IMVI melanoma; SK-MEL-28 melanoma.
Experiment in all cases: NCI-60 one-dose screen, 48 h (100 = growth as untreated, 0 = no growth, -100 = all killed)
Common to all, as to details: 10 µM unless noted

Regarding `CCCCCCCCOC(=O)c1c(C)[nH]c(/C=C2\N=C(c3ccc[nH]3)C=C2OC)c1C`, the growth in the assay on HCT-15 colon was 1.19% (active); in the assay on HT29 colon, -11.2% (active); in the assay with SNB-75 CNS, -20.8% (active); with SNB-19 CNS it was 25.4%; in the assay with U251 CNS, -8.43% (active); with PC-3 prostate, 18%. The growth is -99.2% (active) with SK-MEL-5 melanoma, -25.7% (active) with UACC-62 melanoma, -44.9% (active) in the assay with LOX IMVI melanoma and -12.5% (active) in the assay on SK-MEL-28 melanoma.
Regarding `CCOc1cc(\C=N/N=C(N)/C(N)=N\N=C/c2ccc(O)c(OCC)c2)ccc1O`, the growth was 101% with HCT-15 colon; -46.5% (active) in the assay on HT29 colon; 116% in the assay with SNB-75 CNS; 109% in the assay on SNB-19 CNS; 95.8% in the assay with U251 CNS; 82.4% with PC-3 prostate. Further, the growth in the assay on SK-MEL-5 melanoma is 94.2%; with UACC-62 melanoma, 95.3%; in the assay on LOX IMVI melanoma, 103%; in the assay with SK-MEL-28 melanoma, 103%.
Take `CN1CCN(Cc2ccc(NC(=O)c3cncc(C#Cc4c(N)ncc5ccccc45)c3)cc2C(F)(F)F)CC1`: the growth in the assay on HCT-15 colon was -71.7% (active); with HT29 colon, -70.1% (active); in the assay on SNB-75 CNS, -94.4% (active); with SNB-19 CNS, -82% (active); with U251 CNS, -98.7% (active); with PC-3 prostate, -57.8% (active). Also, the growth is -91.9% (active) in the assay with SK-MEL-5 melanoma, -93.8% (active) in the assay with UACC-62 melanoma, -94.3% (active) with LOX IMVI melanoma and -83.2% (active) in the assay with SK-MEL-28 melanoma.
In the case of `O=C(NC1CCCCCC1)c1ccc2c(=O)n3c(nc2c1)CCCCC3`, the growth was 80.4% with HCT-15 colon; 87.3% in the assay on HT29 colon; 62.9% with SNB-75 CNS; 102% with SNB-19 CNS; 99.7% with U251 CNS; 92.2% in the assay with PC-3 prostate. The growth is 94.9% in the assay with SK-MEL-5 melanoma, 93.6% in the assay on UACC-62 melanoma, 96.1% in the assay with LOX IMVI melanoma and 108% in the assay on SK-MEL-28 melanoma.
Turning to `[2H]C([2H])([2H])Oc1ccc(/C=C/C(=O)/C=C(/C=C/c2ccc(OC([2H])([2H])[2H])c(OC([2H])([2H])[2H])c2OC([2H])([2H])[2H])OB(F)F)c(OC([2H])([2H])[2H])c1OC([2H])([2H])[2H]`, the growth with HCT-15 colon was 39.6%; with HT29 colon, 38.5%; in the assay with SNB-75 CNS, 57.1%; in the assay with SNB-19 CNS, 83%; with U251 CNS it was 47.7%; with PC-3 prostate, 67.6%. Moreover, the growth in the assay on SK-MEL-5 melanoma was 92.4%; with UACC-62 melanoma it was 56.5%; in the assay with LOX IMVI melanoma it was 13.2%; with SK-MEL-28 melanoma it was 73.3%.
For `COc1cc2cc(Oc3ccc(NC(=O)Nc4ccc(F)c(C(F)(F)F)c4)cc3)c(C)nc2cc1OCCN1CCCCC1`, the growth with HCT-15 colon was -71.5% (active); in the assay with HT29 colon it was -74% (active); in the assay on SNB-75 CNS, 92.7%; with SNB-19 CNS, 62.9%; in the assay on U251 CNS it was -85.3% (active); in the assay on PC-3 prostate it was -76% (active). For the same compound, the growth is -89.3% (active) in the assay with SK-MEL-5 melanoma, 50.6% in the assay with UACC-62 melanoma, -70.4% (active) in the assay with LOX IMVI melanoma and -62.5% (active) with SK-MEL-28 melanoma.
As to `COC(=O)c1c(C)nc(C)c2c1C(=O)C(Br)=C(NCCCCO)C2=O`, the growth is 49.8% with HCT-15 colon; 19.5% in the assay with HT29 colon; 97.7% in the assay on SNB-75 CNS; 75.3% in the assay on SNB-19 CNS; 72.1% with U251 CNS; 62.5% in the assay with PC-3 prostate. For the same compound, the growth in the assay with SK-MEL-5 melanoma is -53.4% (active); in the assay with UACC-62 melanoma, 44.2%; in the assay on LOX IMVI melanoma, 50.2%; in the assay with SK-MEL-28 melanoma, 102%.
In the case of `COc1cc(C(=O)n2nc(NCCCc3ccccc3)c3cc(N)ccc32)cc(OC)c1OC`, the growth in the assay on HCT-15 colon is 90.8%; in the assay with HT29 colon it was 91.8%; with SNB-75 CNS it was 85.2%; in the assay with SNB-19 CNS it was 101%; in the assay with U251 CNS, 100%; with PC-3 prostate, 79%. Also, the growth in the assay on SK-MEL-5 melanoma was 89.4%; with UACC-62 melanoma, 92.2%; with LOX IMVI melanoma it was 79.9%; in the assay with SK-MEL-28 melanoma, 96.4%.
In the case of `O=C1/C(=C/c2ccc(Br)cc2)COc2ccc(O)cc21`, the growth in the assay on HCT-15 colon is 42.5%; with HT29 colon it was 28.9%; in the assay on SNB-75 CNS, 92.7%; with SNB-19 CNS, 87.3%; with U251 CNS it was 57%; in the assay on PC-3 prostate it was 77.4%. For the same compound, the growth in the assay with SK-MEL-5 melanoma was 96%; in the assay with UACC-62 melanoma, 79.3%; in the assay on LOX IMVI melanoma it was -1.48% (active); with SK-MEL-28 melanoma it was 97.7%.
Consider `O=C1c2ccccc2-c2c1c1ccncc1c(=O)n2CCCn1ccnc1`, for which the growth was 40.8% in the assay on HCT-15 colon; 21% with HT29 colon; 50.3% in the assay on SNB-75 CNS; 41.5% in the assay with SNB-19 CNS; 20.4% in the assay with U251 CNS; 38% in the assay on PC-3 prostate. Further, the growth with SK-MEL-5 melanoma was 28.5%; in the assay with UACC-62 melanoma, 39.7%; with LOX IMVI melanoma it was 6.42% (active); with SK-MEL-28 melanoma it was 88.3%.
As for `Oc1ccc(C(c2ccc(O)cc2)c2ccc(Cl)cn2)cc1`, the growth in the assay on HCT-15 colon is 23.2%; in the assay on HT29 colon, 47.9%; with SNB-75 CNS it was -32.5% (active); in the assay on SNB-19 CNS it was 71.9%; with U251 CNS, 97%; in the assay on PC-3 prostate, -32.2% (active). The growth in the assay on SK-MEL-5 melanoma was 96.5%; in the assay with UACC-62 melanoma, 39.3%; with LOX IMVI melanoma, -42.6% (active); in the assay with SK-MEL-28 melanoma, 112%.
In the case of `COc1cc(/C=C2\CN(S(=O)(=O)c3ccc(C)cc3)C/C(=C\c3cc(CN4CCCC4)c(O)c(OC)c3)C2=O)cc(CN2CCCC2)c1O`, the growth in the assay with HCT-15 colon is -2.28% (active); in the assay on HT29 colon, -60.7% (active); in the assay on SNB-75 CNS it was 34.3%; with SNB-19 CNS, 15.6%; in the assay with U251 CNS, -74.5% (active); with PC-3 prostate, -20.2% (active). For the same compound, the growth in the assay with SK-MEL-5 melanoma was -17.5% (active); with UACC-62 melanoma, 34.3%; in the assay with LOX IMVI melanoma, -92.5% (active); in the assay with SK-MEL-28 melanoma it was 10.3%.
On to `O=C1C=CC2(O)OC(c3ccccc3)CC(=O)C2=C1O` (stereo not given), for which the growth with HCT-15 colon is 64.9%; in the assay on HT29 colon, 108%; in the assay on SNB-75 CNS, 92%; in the assay with SNB-19 CNS, 87.8%; in the assay with U251 CNS it was 74.9%; in the assay on PC-3 prostate, 79.7%. Moreover, the growth was 89.8% in the assay on SK-MEL-5 melanoma, 80.7% in the assay on UACC-62 melanoma, 77% in the assay on LOX IMVI melanoma and 95.7% in the assay on SK-MEL-28 melanoma.
In the case of `CC(=O)/C(Br)=C/c1ccc(Br)o1`, the growth is 65.8% with HCT-15 colon; 62.4% in the assay with HT29 colon; 92.6% in the assay on SNB-75 CNS; 87.8% in the assay with SNB-19 CNS; 80.4% in the assay with U251 CNS; 80.8% in the assay on PC-3 prostate. Further, the growth with SK-MEL-5 melanoma is -0.755% (active); in the assay with UACC-62 melanoma, 85.9%; in the assay with LOX IMVI melanoma, 38.7%; in the assay on SK-MEL-28 melanoma, 60.8%.

For the origin of these results see PubChem BioAssay (NCI).
